This is part of a sample that, as a whole, favours compounds with a hit. Of some 79,000 tested, about 15% had one in any assay. Unmarked numbers belong to inactive results. The source made the active and inactive calls. No stated cut-off is given here; in the data, active means growth inhibition above about 70%; inactive means the rest. Where a SMILES comes first, the peptide text is derived from it. [ ]: non-standard residue; d: D form. Phe(4-Cl) = N[CH](Cc1ccc(Cl)cc1)C(=O)O; 3Pal = N[CH](Cc1cccnc1)C(=O)O
Experiments:
[1] = NCI Yeast Anticancer Drug Screen. Data for the rad50 strain (AID 155);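 further: 0% = growth of vehicle-only cultures of the same strain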; details: S. cerevisiae rad50 strain growth inhibition, active compounds read high
Summary of the method: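 A DNA repair-deficient yeast mutant serves as the test organism; compound-induced growth inhibition is calculated against vehicle-treated cells.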

[2] = NCI Yeast Anticancer Drug Screen. Data for the mec2-1 strain (AID 157); details: S. cerevisiae mec2-1 strain, active compounds read high
Summary of the method: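 Readout is yeast growth inhibition, normalised to vehicle-treated controls, in the mec2-1 strain exposed to compound.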

[3] = NCI Yeast Anticancer Drug Screen. Data for the sgs1 mgt1 strain (AID 161);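 further: 0% = growth of cultures given vehicle only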; details: S. cerevisiae sgs1 mgt1 strain, active compounds read high
Summary of the method: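 Percent growth inhibition was derived by comparing compound-exposed mutant yeast with vehicle-exposed cultures. The strain carries alterations in DNA damage repair.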

[4] = NCI Yeast Anticancer Drug Screen. Data for the cln2 rad14 strain (AID 165);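 further: 0% = growth equal to vehicle treated cultures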; details: S. cerevisiae cln2 rad14 strain, active compounds read high
Summary of the method: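 Relative to vehicle controls, growth inhibition of compound-treated cln2 rad14 yeast was recorded.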

[5] = NCI Yeast Anticancer Drug Screen. Data for the bub3 strain (AID 167); details: S. cerevisiae bub3 mutant strain, active compounds read high
Summary of the method: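 Inhibition values come from growth of compound-treated mutant yeast normalised to vehicle-treated controls.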

[6] = NCI Yeast Anticancer Drug Screen. Data for the mlh1 rad18 strain (AID 175); details: S. cerevisiae mlh1 rad18 strain growth inhibition, active compounds read high
Summary of the method: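 Test agents were incubated with a yeast strain of defined genotype (DNA damage repair defect). Inhibition of growth was derived by comparison with vehicle-exposed cultures.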

[7] = at 5.0 µM (retest, dose inferred, filed as 0.5)
[8] = at 50.0 µM (retest, dose inferred, filed as 5.0)

Row | SMILES | growth inhibition [1, 7] | growth inhibition [1, 8] | growth inhibition ([1]; at 50.0 µM) | growth inhibition [2, 7] | growth inhibition [2, 8] | growth inhibition ([2]; at 50.0 µM) | growth inhibition [3, 7] | growth inhibition [3, 8] | growth inhibition ([3]; at 50.0 µM) | growth inhibition [4, 7] | growth inhibition [4, 8] | growth inhibition ([4]; at 50.0 µM) | growth inhibition [5, 7] | growth inhibition [5, 8] | growth inhibition ([5]; at 50.0 µM) | growth inhibition [6, 7] | growth inhibition [6, 8] | growth inhibition ([6]; at 50.0 µM)
1 | O=C1CSC(c2ccc(Cl)cc2)N1c1ccc(-c2ccc(-n3c(-c4ccccc4)nc4ccccc4c3=O)cc2)cc1 (configuration not stated) | -6% | 84% (active) | 69.4% | 2% | 63% | 47.2% | 9% | 65% | 84.2% (active) | -11% | 50% | 26.9% | -4% | 95% (active) | 84.8% (active) | -10% | 94% (active) | 87.5% (active)
2 | Cc1ccc(S(=O)(=O)NCCCSCCO)cc1 | 6% | 45% | 80.2% (active) | -45% | 91% (active) | 84.4% (active) | -12% | 25% | 70.4% (active) | 9% | 57% | 74% (active) | -11% | 63% | 74.2% (active) | -1% | 90% (active) | 54.6%
3 | CCCCCCCCCCCCCCCC[NH][Ge]([NH]CCCCCCCCCCCCCCCC)([NH]CCCCCCCCCCCCCCCC)[NH]CCCCCCCCCCCCCCCC | 98% (active) | 96% (active) | 87.4% (active) | 99% (active) | 97% (active) | 91.5% (active) | 99% (active) | 96% (active) | 90.2% (active) | 99% (active) | 96% (active) | 89.2% (active) | 99% (active) | 97% (active) | 87.2% (active) | 98% (active) | 95% (active) | 87.2% (active)
4 | COc1cc(/C=C2\S/C(=N/Nc3nc(-c4ccc(Br)cc4)cs3)NC2=O)cc(OC)c1OC | -2% | 67% | 84.8% (active) | -23% | 74% (active) | 76.2% (active) | -9% | 86% (active) | 97.8% (active) | -6% | 71% (active) | 80.2% (active) | 31% | 97% (active) | 95.3% (active) | 2% | 75% (active) | 91.5% (active)
5 | COc1ccc(CNC(C#N)c2ccccc2)cc1OC (configuration not stated) | 7% | -2% | 99% (active) | 2% | -3% | 99.7% (active) | 3% | -2% | 99.7% (active) | 5% | -3% | 99.5% (active) | 1% | -4% | 99.6% (active) | 2% | -5% | 99.5% (active)
6 | Cc1ccc(C(Cl)(c2ccc(C)cc2)c2ccc(C)cc2)cc1 | 3% | 90% (active) | 67.5% | 39% | 93% (active) | 93.1% (active) | -3% | 93% (active) | 97.5% (active) | -2% | 90% (active) | 94.5% (active) | 87% (active) | 92% (active) | 97.2% (active) | 11% | 91% (active) | 92.2% (active)
7 | COc1cc(CC#N)c(NC(C)=O)cc1OC | 0% | -4% | -2.3% | -41% | -3% | 28.6% | 0% | -2% | -8.45% | 1% | -2% | 41% | -7% | -7% | 6.05% | -1% | -3% | 9.1%
8 | CCN(C(C)=O)c1ccc2c(c1)Cc1ccccc1-2 | 3% | 96% (active) | 97.2% (active) | -3% | 97% (active) | 95.2% (active) | 5% | 97% (active) | 96.8% (active) | -2% | 96% (active) | 94.8% (active) | 11% | 96% (active) | 97.4% (active) | -10% | 97% (active) | 96.8% (active)
9 | Nc1ccccc1CCc1ccccc1 | 0% | 79% (active) | 96.9% (active) | 0% | 74% (active) | 84.5% (active) | 2% | 85% (active) | 41.8% | -1% | 78% (active) | 67% | 0% | 74% (active) | 90.8% (active) | 28% | 91% (active) | 85.7% (active)
10 | CCC(=O)Nc1ccc(NC(C)=O)cc1 | -6% | -9% | -17.6% | -9% | 1% | -6.9% | -5% | 6% | -8.65% | 6% | -16% | -11.6% | -10% | -3% | 23.2% | -8% | -28% | -8.9%
11 | Cc1ccc(S(=O)(=O)OCC(C)(C)C)cc1 | -152% | -169% | 8.4% | -48% | -59% | 2.05% | -63% | -69% | -2.7% | -61% | -83% | -29.6% | -57% | 5% | 86.8% (active) | -125% | -127% | 14.5%
12 | CN(C)C(=S)S(=O)(=O)CCCCS(=O)(=O)C(=S)N(C)C | -1% | 3% | 86.3% (active) | 3% | 8% | 32.1% | 2% | 11% | 92.3% (active) | -6% | -1% | 9% | -2% | 0% | 20.9% | -3% | 7% | 81.8% (active)
13 | CCOC(=O)/C(=C\c1ccc([N+](=O)[O-])cc1)C(C)=O | 46% | 99% (active) | 92.8% (active) | 39% | 99% (active) | 94.7% (active) | 25% | 98% (active) | 92.5% (active) | 17% | 98% (active) | 87.1% (active) | 40% | 99% (active) | 92.4% (active) | 30% | 99% (active) | 91.8% (active)
14 | Oc1c(Br)ccc2c(O)c(Br)ccc12 | 42% | 93% (active) | 89.7% (active) | 51% | 94% (active) | 91% (active) | 36% | 98% (active) | 92.5% (active) | 57% | 98% (active) | 90.5% (active) | 53% | 97% (active) | 90.8% (active) | 31% | 88% (active) | 89.4% (active)
15 | Cc1ccc(NN(C)c2ccc(C)cc2)cc1 | -4% | 2% | 34.3% | -1% | -8% | 16.1% | -4% | -10% | -11.4% | 5% | -4% | 13.4% | 9% | 18% | 27.6% | -3% | 1% | 3.1%
16 | C[C@]12C[C@H](c3ccccc3)Nc3ccccc3N1C(c1ccccc1)=NO2 | 0% | 83% (active) | 64.5% | -13% | 80% (active) | 59.7% | 21% | 80% (active) | 81.5% (active) | 9% | 74% (active) | 54.4% | 6% | 87% (active) | 67.4% | -8% | 88% (active) | 71% (active)
17 | COc1ccc(/C=N/N=c2\[nH][nH]/c(=N\N=C\c3ccc(OC)c4ccccc34)c3ccccc23)c2ccccc12 | 15% | 34% | 57.6% | 0% | 59% | 47.5% | 4% | 76% (active) | 86.9% (active) | -7% | 28% | 37.6% | 0% | 78% (active) | 33.4% | 12% | 85% (active) | 65%
18 | CC(=O)NC(Cc1ccc(Cl)cc1)C(=O)NC(Cc1ccc(Cl)cc1)C(=O)NC(Cc1cccnc1)C(=O)NC(CO)C(=O)NC(Cc1ccc(O)cc1)C(=O)NC(CCCN=C(N)N)C(=O)NC(CC(C)C)C(=O)NC(CCCN=C(N)N)C(=O)N1CCCC1C(=O)NC(C)C(=O)O (configuration not stated) (Ac-[Phe(4-Cl)][Phe(4-Cl)][3Pal]SYRLRPA-OH; configuration not given here) | -20% | -8% | 18.1% | -9% | -16% | 17.9% | -14% | 0% | 5.15% | -18% | -7% | 9.9% | -4% | 8% | 16.7% | 29% | -22% | 53.4%
19 | COc1ccc(CN2CCCN(Cc3ccc(OC)cc3OC)C2c2cc(Br)ccc2O)c(OC)c1 | 31% | 98% (active) | 99% (active) | 18% | 100% (active) | 95.2% (active) | 27% | 99% (active) | 99.2% (active) | 12% | 94% (active) | 57.2% | 15% | 98% (active) | 27.9% | 63% | 99% (active) | 98.7% (active)
